The values that follow come from PubChem BioAssay.

The structures appear in SMILES notation. Inconclusive results are not listed. Some structures have more than one record in an assay (separate samples or runs), and their calls can disagree. The source made the active and inactive calls. Unless noted, no cut-off is given here; in the data, nearly all actives have AC50 up to about 26 µM.

Test [1] in a line: growth inhibition of DIPG glioma cells, dose response, cell-based, SU-DIPG-XVII, MIPE5.0, CellTiter-Glo, qHTS (AID 1347060).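 For AC50: cells exposed to compound for 48 hours before viability readout.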 The conditions noted are these: SU-DIPG-XVII viability, CellTiter-Glo ATP luminescence.
Test [2] is described as follows: growth inhibition of DIPG glioma cells, dose response, cell-based, SU-DIPG-XIII, MIPE4.0, CellTiter-Glo, qHTS (AID 1347061; cut-off not given, nearly all actives have AC50 up to about 37 µM;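 note: cells exposed to compound for 48 hours before readout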). To be noted: SU-DIPG-XIII viability, CellTiter-Glo ATP luminescence.
Test [3] in a line: growth inhibition of DIPG glioma cells, dose response, cell-based, JHH-DIPG-1, MIPE4.0, CellTiter-Glo, qHTS (AID 1347062; cut-off not given, nearly all actives have AC50 up to about 27 µM;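 for AC50: cells exposed to compound for two days before readout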). To be noted: JHH-DIPG-1 viability, CellTiter-Glo ATP luminescence. A general note: Cellular ATP, detected with luciferase, serves as a proxy for viable cell number.
Test [4] is described as follows: growth inhibition of DIPG glioma cells, dose response, cell-based, SU-DIPG-IV, MIPE4.0, CellTiter-Glo, qHTS (AID 1347063; cut-off not given, nearly all actives have AC50 up to about 30 µM;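 note: compound exposure lasted 48 hours before the viability readout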). To be noted: SU-DIPG-IV viability, CellTiter-Glo ATP luminescence.
The nature of test [5]: growth inhibition of DIPG glioma cells, dose response, cell-based, SU-DIPG-XIII, MIPE5.0, CellTiter-Glo, qHTS (AID 1347064; cut-off not given, nearly all actives have AC50 up to about 23 µM;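 for AC50: cells exposed to compound for 48 hours before the viability read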). The conditions noted are these: SU-DIPG-XIII viability, CellTiter-Glo ATP luminescence.
Test [6] has as its system Aerobactin synthetase IucA (Klebsiella pneumoniae). The test is described as follows: IucA aerobactin synthetase inhibitors, biochemical, Tocris library, absorbance (AID 1345561; call rule not given here;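 note: 100% = enzyme without compound and 0% = no enzyme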). The conditions noted are these: purified IucA enzyme assay, absorbance (OD) read-out; stronger effect = lower value;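 tested at 8 µM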.
A short description of test [7]: sensitizers of A549 cells to miR-34 induction, primary screen, imaging, A549 dox-inducible miR-34, nuclei and caspase counts (AID 1347080;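 active = compounds whose cell count with miR-34 switched on is under 0.7 times the count with it off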). The conditions noted are these: A549 miR-34 inducible, Hoechst nuclei count, 48 h.
Test [8] is described as follows: viability rescue of complex I mutant cybrids, primary screen, cell-based, galactose medium, ATP luminescence (AID 1645843;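 active = z-score of at least 1.8 in each of two replicates, scored against plate mean and spread of sample wells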;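 note: positive z means more ATP and so rescue of galactose-driven cybrid death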). The conditions noted are these: complex I mutant cybrid cells, 72 h, stronger effect = higher value.
Test [9] is described as follows: viability loss in pontine glioma line – cell-based, SU-DIPG-XXV, MIPE5.0, CellTiter-Glo, qHTS, dose response (AID 1347065).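 Note: cells exposed to compound for 48 hours before ATP readout.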 To be noted: CellTiter-Glo ATP luminescence.
Test [10] can be described thus: SU-DIPG-VI glioma cell viability, MIPE4.0 library, CellTiter-Glo luminescence, qHTS (AID 1347066; cut-off not given, nearly all actives have AC50 up to about 30 µM;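 note: cells exposed to compound for 48 hours before readout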). To be noted: CellTiter-Glo ATP luminescence.
The nature of test [11]: JHH-DIPG-1 glioma cell viability, MIPE5.0 library, CellTiter-Glo luminescence, qHTS (AID 1347067).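 Note: cells exposed to compound for 48 hours before readout.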 The conditions noted are these: JHH-DIPG-1 glioma viability, CellTiter-Glo ATP luminescence.
Test [12] can be described thus: SU-DIPG-XXV glioma cell viability, MIPE5.0 library, qHTS (AID 1347068; cut-off not given, nearly all actives have IC50 up to about 30 µM;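 for IC50: cells exposed to compound for 48 hours before viability readout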).
Test [13] in a line: liver-stage malaria parasite growth inhibition, primary screen, cell-based, HepG2, luciferase luminescence, HepG2 viability (AID 624349; in the data active = parasite load remaining mostly below about 12%, no sharp cut-off; inactive = mostly above about 10%;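 note: 100% = mean of DMSO negative control wells on the same plate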). To be noted: P. berghei liver stage in HepG2, luciferase luminescence, concentration not given here; parasite load remaining: stronger effect = lower value; viability: measured here: HepG2 viability without parasites.
Setting [14] is: stronger effect = lower value, cell number ratio, induced over uninduced.
[15] abbreviates: measured here: relative caspase fold change +Dox/-Dox.
Setting [16] is: measured here: total cells with miR-34 induction, stronger effect = lower value.
[17] abbreviates: measured here: total cells without miR-34 induction.

As for `O=C(NC1CC1)c1cccc(-c2ccc3c(NC(=O)C4CC4)n[nH]c3c2)c1`, the AC50 – broadly, the concentration giving half of the maximal activity seen – in test [1] is 10500 nM (active); in test [2], 4690 nM (active); in test [3] it was 9350 nM (active); in test [4] it was 11800 nM (active); in [5], 8330 nM (active).

Regarding `CCOC(=O)C12CC1/C(=N\O)c1ccccc1O2` (stereo not drawn), the remaining activity (in general, the signal under treatment as a percentage of the control signal) in [6] is 109% (inactive). In addition, the fold change is 0.923 (inactive) in [7] (setting [14]) and 1.17 in test [7] (setting [15]). Further, the cell count in test [7] (setting [16]) worked out at 8510; in test [7] (setting [17]), 9220. Moreover, the z-score in test [8] is -0.07 (inactive).

In the case of `Cc1cnc(Nc2ccc(CN3CCOCC3)cc2)nc1Nc1cccc(S(=O)(=O)NC(C)(C)C)c1`, the AC50 is 4170 nM (active) in test [1]; 10500 nM (active) in [2]; 11800 nM (active) in test [3]; 11800 nM (active) in [4]; 3320 nM (active) in test [5]; 3320 nM (active) in test [9]. Moreover, the AC50 in test [10] is 8330 nM (active); in [11], 5900 nM (active). Further, the IC50 (as a rule, the point on the concentration scale where inhibition reaches its midpoint) in test [12] is 3720 nM (active).

Take `COC(=O)C[C@](O)(CCCC(C)(C)O)C(=O)O[C@@H]1C(OC)=CC23CCCN2CCc2cc4c(cc2[C@H]13)OCO4` (stereo partly drawn): the AC50 was 66.1 nM (active) in test [1], 118 nM (active) in [5], 93.4 nM (active) in test [9] and 332 nM (active) in [11]. For the same molecule, the molecule was called inactive in test [2], in test [3], in test [4], in test [10] and in [12].

As for `CCC(=O)O[C@]1(C(=O)CO)CC[C@H]2[C@@H]3CCC4=CC(=O)CC[C@]4(C)[C@H]3CC[C@@]21C`, the molecule was classed as inactive in [1], in test [2], in test [3], in test [4], in test [5] and in test [9]. Further, the molecule was classed as inactive in [10], in test [11] and in [12].

Regarding `NS(=O)(=O)c1ccc(NC(=S)N2CCN(C/C=C/c3ccccc3)CC2)cc1`, in test [1], the outcome was inactive.

Take `CC(C)S(=O)(=O)c1ccc2nccc(Nc3ccc4scnc4c3)c2c1`: the AC50 in test [1] was 16600 nM (active).

As to `CN(C)c1ccc2cc(C(=O)N[C@@H](CCCN=C(N)CCl)C(=O)NCc3ccccc3)ccc2c1`, the AC50 was 8330 nM (active) in test [1]; 16600 nM (active) in [2]; 13200 nM (active) in test [3]; 7430 nM (active) in test [4]; 2630 nM (active) in test [5]; 9340 nM (active) in [9]. In addition, the half-maximal activity concentration (AC50) in [10] was 16600 nM (active); in test [11], 8330 nM (active).

As for `Cc1cc(C)c(CNC(=O)c2cc(-c3ccc(N4CCN(C)CC4)nc3)cc3c2c(C)cn3C(C)C)c(=O)[nH]1`, the AC50 in [1] was 20900 nM (active); in test [9], 26300 nM (active). Further, the outcome in test [1], in test [5] and in test [12] was inactive.

In the case of `COC(=O)C1=C(C)NC(c2ncc(F)cc2F)=N[C@H]1c1ccc(F)cc1Cl`, the AC50 in [1] was 23500 nM (active).

Turning to `C=CC(=O)N1CCc2ccc(-n3c(=O)ccc4cnc5ccc(-c6cnn(C)c6)cc5c43)cc21`, the AC50 in test [1] is 229 nM (active); in test [2], 8330 nM (active); in test [3], 7430 nM (active); in test [4], 2350 nM (active); in test [5] it was 72.3 nM (active); in test [9] it was 144 nM (active). In addition, the AC50 in [10] was 3720 nM (active); in test [11], 1150 nM (active).

For the molecule `CO[C@H]1/C=C\C=C(\C)C(=O)NC2=CC(=O)C(NCCN(C)C)=C(C[C@@H](C)C[C@H](OC)[C@H](O)[C@@H](C)/C=C(/C)[C@@H]1OC(N)=O)C2=O`, the AC50 is 52.5 nM (active) in [1]; 83.3 nM (active) in [2]; 187 nM (active) in test [3]; 13.2 nM (active) in [4]; 118 nM (active) in test [5]; 235 nM (active) in test [9]. In addition, the AC50 is 5260 nM (active) in test [10] and 74.2 nM (active) in test [11]. In test [12], the IC50 was 1180 nM (active).

As for `COc1ccc(OC)c2c(=S)c3ccccc3[nH]c12`, the parasite load remaining in [13] was 32.4% (inactive). Besides, the viability (commonly a read-out of living cells in per cent, often relative to untreated cells) in [13] is 149%. Also, in [6], the remaining activity was 86.6% (inactive). In addition, the fold change in test [7] (setting [14]) was 0.958 (inactive); in test [7] (setting [15]), 1.3. The cell count in test [7] (setting [16]) was determined as 8120; in test [7] (setting [17]), 8480. In addition, the z-score in test [8] was 0.325 (inactive).

Take `c1ccc(-c2n[nH]c3c2oc2ccccc23)cc1`: in [13], the parasite load remaining is 24.1% (inactive). The viability in test [13] turned out to be 103%. The remaining activity in [6] is 98.7% (inactive). Also, the fold change in test [7] (setting [14]) was 0.891 (inactive); in test [7] (setting [15]), 1.09. Further, the cell count in test [7] (setting [16]) is 6520; in [7] (setting [17]), 7320. Moreover, the z-score in test [8] is 0.045 (inactive).

On to `CC[C@@]1(O)C(=O)OCc2c1cc1n(c2=O)Cc2c-1nc1cc(F)c(C)c3c1c2[C@@H](N)CC3`, for which, in [1], the AC50 is 2.35 nM (active).

`CC(C)[C@H](O)C(=O)N[C@@H](C)C(=O)N[C@@H]1C(=O)N(C)CCc2ccccc21`: the call in [1], in test [2], in test [3], in test [4], in test [5] and in test [9] was inactive. Further, the molecule was classed as inactive in [10], in test [11] and in test [12].

Take `Nc1ccc(-c2cccc3c(=O)cc(N4CCOCC4)oc23)cc1`: the parasite load remaining in test [13] is 43.6% (inactive). Besides, the viability in test [13] came to 83.4%. In addition, the remaining activity in test [6] was 104% (inactive). The fold change was 0.901 (inactive) in [7] (setting [14]) and 1.45 in [7] (setting [15]). Besides, the cell count stood at 3870 in test [7] (setting [16]) and 4300 in test [7] (setting [17]). In test [8], the z-score is 4.44 (active).

On to `CN(C)C(=O)n1nnnc1Cc1ccc(-c2ccccc2)cc1`, for which the remaining activity in test [6] was 82% (inactive). For the same molecule, the results for the fold change in test [7] (setting [14]) and in test [7] (setting [15]) were 1.31 (inactive) and 1.05, respectively. The results for the cell count in [7] (setting [16]) and in test [7] (setting [17]) were 1840 and 1400, respectively. In addition, the z-score in test [8] was -0.57 (inactive).

As for `O=C(c1ccc(F)c(F)c1Nc1ccc(I)cc1F)N1CC(O)([C@@H]2CCCCN2)C1`, the AC50 in test [1] was 332 nM (active); in test [2], 418 nM (active); in [3], 332 nM (active); in test [4], 5900 nM (active); in test [5], 372 nM (active); in [9], 525 nM (active).

Take `N#CNC(=NCCCCCCOc1ccc(Cl)cc1)Nc1ccncc1`: the AC50 in test [1] is 29.5 nM (active); in test [2], 4.69 nM (active); in test [3] it was 1.32 nM (active); in [4] it was 4.69 nM (active); in test [5] it was 8.33 nM (active); in test [9] it was 13.2 nM (active). Further, the AC50 in [10] was 5.26 nM (active); in test [11] it was 14.8 nM (active).

For the molecule `COc1cccc2c(NCc3ccccc3)nc(-n3c(N)nc4ccccc43)nc12`, the AC50 was 3720 nM (active) in [1]; 9350 nM (active) in [3]; 3320 nM (active) in [4]; 3320 nM (active) in test [5]; 2630 nM (active) in test [9]; 2640 nM (active) in [10]. Also, the AC50 in test [11] was 2950 nM (active). Besides, in test [2], the outcome was inactive. Further, in test [12], the IC50 is 2950 nM (active).

As to `O=c1c(-c2ccc(O)cc2)coc2cc(O[C@@H]3O[C@H](CO)[C@@H](O)[C@H](O)[C@H]3O)ccc12`, the molecule was classed as inactive in [1], in [2], in test [3], in [4], in [5] and in test [9]. The molecule was called inactive in [10], in test [11] and in test [12].
